The values that follow come from PubChem BioAssay.

One experiment has as its target Albumin (Bos taurus) (UniProt P02769). Briefly: compounds binding labelled BSA control protein – biochemical, small-molecule microarray, Alexa647 label, 635/667 nm fluorescence, artefact control for SMM control protein annotation, profiling panel (AID 1118).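 Also: score merges 667 nm emission intensity and signal-to-noise per printed compound spot.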 Conditions: BSA-A647 binding, fluorescence 635 nm, higher = more signal.
A short description of experiment [1]: probe aXIP binding to arrayed compounds – biochemical, NeuroSMM set, 635/667 nm fluorescence, primary screen (AID 1119).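 Also: probe is the protein aXip251-270 applied at 1 µg/mL to compound-printed slides; binding of probe to printed compounds measured as 667 nm fluorescence plus signal to noise.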 The following applies: small-molecule microarray, higher = more signal, called active from +8 up or from −8 down.
A short description of experiment [2]: probe aNOTCH3 binding on compound microarray – biochemical, small-molecule microarray, 635/667 nm fluorescence, primary screen (AID 1120).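 Also: probe is a biotin-tagged antibody raised against NOTCH3 rather than NOTCH3 protein; score merges spot fluorescence near 667 nm with spot signal to noise.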 Conditions: higher = more signal.
Experiment [3] is described as follows: probe aNOTCH2 binding on compound microarray – biochemical, small-molecule microarray, 635/667 nm fluorescence, primary screen (AID 1121).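 Also: score merges feature fluorescence read at 667 nm with its signal to noise.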 The following applies: higher = more signal.
In experiment [4] the target is Carbonic anhydrase 2 (Homo sapiens) (UniProt P00918). Briefly: compounds binding carbonic anhydrase 2 – biochemical, small-molecule microarray, Alexa647-labelled CAII, profiling panel (AID 1122). The following applies: CAII-A647 binding fluorescence, higher = more signal.
Experiment [5] in a line: COS7 lysate on small-molecule microarray, probe aHis, 635 nm (AID 1123).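 Also: z-score combines 667nm fluorescence intensity with signal-to-noise per printed compound spot.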 The following applies: COS7 cell lysate, fluorescence, higher = more signal.
The nature of experiment [6]: probe aLAP1 signal on lysate-treated microarray – cell lysate, small-molecule microarray, COS7 lysate, primary screen (AID 1124).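 Also: lysate comes from COS7 cells expressing LAP1 and is applied at 0.3 µg/mL; score merges spot fluorescence near 667 nm with signal-to-noise over triplicate slides.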 Conditions: probe aLAP1, fluorescence, higher = more signal.
Another experiment deals with Sam68 (KHDRBS1). Briefly: compounds binding KHDRBS1 protein – biochemical, small-molecule microarray, 635 nm fluorescence, primary screen (AID 1125).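 Also: score merges 667 nm channel intensity with signal to noise over triplicate slides.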 Conditions: higher = more signal.
Experiment [7] deals with Chordin-like protein 2 (CHRDL2). Briefly: compounds binding chordin-like 2 – biochemical, small-molecule microarray, 635 nm fluorescence, primary screen (AID 1126).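 Also: printed compound slides probed with Chrdl2 protein at 4 µg/mL for 1 h at 4 C; score merges 667 nm emission intensity with signal to noise over three replicate slides.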 The following applies: fluorescence 635 nm, higher = more signal.
Experiment [8] deals with Concanavalin-A (Canavalia ensiformis) (UniProt P02866). Briefly: compounds binding concanavalin A lectin – biochemical, small-molecule microarray, Alexa647 label, 635 nm, artefact control for SMM control protein annotation, primary screen (AID 1127).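 Also: z combines 667 nm emission intensity with signal-to-noise across three replicate slides.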 Conditions: ConA-A647 binding fluorescence, higher = more signal.
Experiment [9] is described as follows: compounds binding Alexa647 anti-His antibody – biochemical, small-molecule microarray, 635 nm fluorescence, artefact control for SMM control protein annotation, primary screen (AID 1128).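 Also: score merges feature fluorescence with signal-to-noise for each printed compound spot.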 The following applies: higher = more signal.
Experiment [10] has as its system Human papillomavirus type 1a E7 protein (residues 1-88). Briefly: HPV1a E7 small-molecule binders, primary screen, biochemical, small-molecule microarray, residues 1-88, 635 nm (AID 1129). The following applies: small-molecule microarray binding, fluorescence 635 nm; higher = more signal.
The target in experiment [11] is Focal adhesion kinase 1 (Homo sapiens) (UniProt Q05397). Briefly: PTK2 protein binding on printed compound slides – biochemical, small-molecule microarray, 635/667 nm fluorescence, BSA, DTT, primary screen (AID 1130).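 Also: composite of spot emission at 667 nm and signal to noise over triplicate slides.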 The following applies: 635 nm fluorescence, higher = more signal.
For experiment [12], the system named is Fibrinogen (Alexa647-labelled). Briefly: Alexa647-fibrinogen binding to printed small molecules – biochemical, small-molecule microarray, 635/667 nm fluorescence, artefact control for SMM control-protein annotation, profiling panel (AID 1131).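 Also: z-score merges 667 nm fluorescence with per-spot signal-to-noise over triplicate slides.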 The following applies: fibrinogen-A647 binding fluorescence, higher = more signal.
Experiment [13] concerns the target Follistatin (Homo sapiens) (UniProt P19883). Briefly: FST protein binding to printed compounds – biochemical, small-molecule microarray, 635/667 nm fluorescence, primary screen (AID 1132). Conditions: 635 nm fluorescence, higher = more signal.
For experiment [14], the target named is Fibroblast growth factor 2 (Homo sapiens) (UniProt P09038). Briefly: basic fibroblast growth factor binding to printed compounds – biochemical, small-molecule microarray, 635/667 nm fluorescence, primary screen (AID 1133). The following applies: FGF2, fluorescence 635/667, higher = more signal.
Experiment [15] can be described thus: JC-1 mitochondrial potential readout, lung cancer cells – cell-based, A549, JC-1 fluorescence, basal, 24 h, 100 nL, profiling panel (AID 1138).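 Also: A549 lung adenocarcinoma cells under basal conditions with no added stimulus; test concentration not given here.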 Conditions: higher = more signal.
For a further experiment, the system named is Lefty1. Briefly: Lefty1 protein binding to printed compounds – biochemical, small-molecule microarray, 635/667 nm fluorescence, primary screen (AID 1139). Conditions: fluorescence 635/667, higher = more signal.
Experiment [16] concerns wheat germ agglutinin (Triticum aestivum), Alexa647-labelled. Briefly: Alexa647-WGA lectin binding to printed small molecules – biochemical, small-molecule microarray, 635/667 nm fluorescence, artefact control for SMM control-protein annotation, profiling panel (AID 1140).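 Also: score merges 667 nm feature emission with signal to noise over triplicate slides.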 Conditions: WGA-A647 binding, 635 nm fluorescence, higher = more signal.
Experiment [17] concerns the target Luciferin 4-monooxygenase (Photinus pyralis) (UniProt P08659). Briefly: inhibition of purified Photinus pyralis luciferase – biochemical, luminescence, purified enzyme, 2006 set, primary screen (AID 1141).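 Also: cell-free assay with purified firefly luciferase at 100 ng per well in PBS; test concentration not given here.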 The following applies: purified firefly luciferase, SteadyGlo luminescence, 30 min; higher = more signal, called active from +8 up or from −8 down.

Structures are written as SMILES. Calls of active or inactive are those of the source.

Sequence of Albumin (Bos taurus) (P02769 whole entry, looked up): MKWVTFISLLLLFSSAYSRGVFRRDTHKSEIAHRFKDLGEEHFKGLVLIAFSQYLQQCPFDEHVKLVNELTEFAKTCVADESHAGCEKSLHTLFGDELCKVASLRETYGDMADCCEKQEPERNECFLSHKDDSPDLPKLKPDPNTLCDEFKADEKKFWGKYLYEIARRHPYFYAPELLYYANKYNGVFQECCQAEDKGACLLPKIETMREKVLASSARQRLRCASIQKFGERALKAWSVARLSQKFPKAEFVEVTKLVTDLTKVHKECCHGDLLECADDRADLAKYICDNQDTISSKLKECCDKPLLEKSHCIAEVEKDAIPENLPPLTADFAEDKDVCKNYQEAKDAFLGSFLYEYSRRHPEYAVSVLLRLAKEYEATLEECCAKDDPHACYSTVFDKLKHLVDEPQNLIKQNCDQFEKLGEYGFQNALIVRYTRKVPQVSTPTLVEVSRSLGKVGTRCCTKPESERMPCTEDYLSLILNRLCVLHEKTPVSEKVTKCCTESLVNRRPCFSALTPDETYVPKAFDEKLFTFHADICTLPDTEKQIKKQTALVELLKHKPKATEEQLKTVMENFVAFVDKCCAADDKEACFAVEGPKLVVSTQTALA
Sequence of Concanavalin-A (Canavalia ensiformis) (P02866 whole entry, looked up): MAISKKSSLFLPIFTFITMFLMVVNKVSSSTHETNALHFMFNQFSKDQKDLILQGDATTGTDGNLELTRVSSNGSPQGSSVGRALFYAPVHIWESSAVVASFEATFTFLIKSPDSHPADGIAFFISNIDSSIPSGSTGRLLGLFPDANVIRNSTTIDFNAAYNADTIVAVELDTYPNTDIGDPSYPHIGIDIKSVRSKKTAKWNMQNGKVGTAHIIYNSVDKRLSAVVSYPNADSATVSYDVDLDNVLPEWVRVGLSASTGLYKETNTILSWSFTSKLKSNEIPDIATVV
Sequence of Fibroblast growth factor 2 (Homo sapiens) (P09038 whole entry, looked up): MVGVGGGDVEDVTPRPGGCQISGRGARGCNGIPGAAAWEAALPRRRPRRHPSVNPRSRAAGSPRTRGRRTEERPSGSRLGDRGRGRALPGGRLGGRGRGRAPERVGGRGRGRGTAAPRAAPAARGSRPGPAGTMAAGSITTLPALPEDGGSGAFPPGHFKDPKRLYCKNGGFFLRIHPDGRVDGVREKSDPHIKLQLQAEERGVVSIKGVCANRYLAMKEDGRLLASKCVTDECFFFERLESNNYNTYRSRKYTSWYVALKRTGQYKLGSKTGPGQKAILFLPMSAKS
Sequence of Follistatin (Homo sapiens) (P19883 whole entry, looked up): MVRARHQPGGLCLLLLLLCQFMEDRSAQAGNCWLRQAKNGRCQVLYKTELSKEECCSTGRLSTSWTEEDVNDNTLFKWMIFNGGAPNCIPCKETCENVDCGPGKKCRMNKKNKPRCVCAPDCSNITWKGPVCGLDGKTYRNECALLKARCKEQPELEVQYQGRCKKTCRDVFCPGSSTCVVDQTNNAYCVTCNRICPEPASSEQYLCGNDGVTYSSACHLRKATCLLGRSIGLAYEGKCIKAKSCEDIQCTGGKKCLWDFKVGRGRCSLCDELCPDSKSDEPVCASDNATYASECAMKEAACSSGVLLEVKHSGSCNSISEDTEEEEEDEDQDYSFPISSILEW
Sequence of Focal adhesion kinase 1 (Homo sapiens) (Q05397 whole entry, looked up): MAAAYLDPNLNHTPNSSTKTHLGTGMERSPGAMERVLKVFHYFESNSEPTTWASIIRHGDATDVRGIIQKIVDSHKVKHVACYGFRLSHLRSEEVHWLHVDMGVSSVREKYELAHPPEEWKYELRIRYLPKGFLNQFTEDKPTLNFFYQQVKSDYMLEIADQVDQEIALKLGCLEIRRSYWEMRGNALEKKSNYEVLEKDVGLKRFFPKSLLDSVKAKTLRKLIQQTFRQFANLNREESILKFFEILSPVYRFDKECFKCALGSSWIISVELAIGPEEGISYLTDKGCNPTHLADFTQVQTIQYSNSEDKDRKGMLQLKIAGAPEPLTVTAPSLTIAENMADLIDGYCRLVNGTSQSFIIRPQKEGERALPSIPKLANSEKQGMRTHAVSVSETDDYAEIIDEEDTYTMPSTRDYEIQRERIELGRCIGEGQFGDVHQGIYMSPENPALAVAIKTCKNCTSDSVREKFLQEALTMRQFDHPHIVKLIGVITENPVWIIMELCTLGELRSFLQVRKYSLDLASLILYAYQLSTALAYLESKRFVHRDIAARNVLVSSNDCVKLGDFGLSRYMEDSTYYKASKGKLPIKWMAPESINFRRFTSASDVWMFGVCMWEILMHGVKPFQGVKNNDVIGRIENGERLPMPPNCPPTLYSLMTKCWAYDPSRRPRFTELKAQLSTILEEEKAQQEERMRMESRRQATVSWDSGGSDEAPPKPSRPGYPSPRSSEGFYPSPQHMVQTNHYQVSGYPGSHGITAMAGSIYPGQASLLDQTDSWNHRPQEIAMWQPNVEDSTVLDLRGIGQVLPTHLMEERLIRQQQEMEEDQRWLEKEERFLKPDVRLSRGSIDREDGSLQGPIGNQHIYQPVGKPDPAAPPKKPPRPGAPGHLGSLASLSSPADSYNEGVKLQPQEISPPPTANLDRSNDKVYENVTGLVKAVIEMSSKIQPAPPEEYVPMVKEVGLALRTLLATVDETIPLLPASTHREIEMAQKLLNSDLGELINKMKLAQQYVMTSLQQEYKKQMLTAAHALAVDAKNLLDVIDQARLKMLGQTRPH
Sequence of Luciferin 4-monooxygenase (Photinus pyralis) (P08659 whole entry, looked up): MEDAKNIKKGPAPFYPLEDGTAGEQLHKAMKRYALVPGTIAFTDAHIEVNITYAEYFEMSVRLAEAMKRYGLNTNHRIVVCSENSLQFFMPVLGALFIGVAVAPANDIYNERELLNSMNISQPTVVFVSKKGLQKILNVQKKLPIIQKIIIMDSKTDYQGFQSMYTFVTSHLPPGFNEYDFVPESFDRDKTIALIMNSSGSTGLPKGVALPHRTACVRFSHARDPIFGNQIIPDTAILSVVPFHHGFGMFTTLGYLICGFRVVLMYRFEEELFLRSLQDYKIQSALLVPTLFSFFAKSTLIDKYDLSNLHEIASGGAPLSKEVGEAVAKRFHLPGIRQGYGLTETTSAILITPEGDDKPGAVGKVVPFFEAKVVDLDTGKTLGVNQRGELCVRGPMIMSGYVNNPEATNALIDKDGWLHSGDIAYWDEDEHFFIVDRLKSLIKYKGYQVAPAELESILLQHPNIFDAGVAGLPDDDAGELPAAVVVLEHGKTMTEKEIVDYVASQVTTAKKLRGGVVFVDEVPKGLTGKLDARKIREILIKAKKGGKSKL

Regarding `COc1ccc(C(=O)Nc2cccc(CN3C(=O)[C@@]4(O[C@@H](CC(=O)N(CCO)Cc5ccccc5)[C@H]([Si](C)(C)c5ccc(OC)cc5)[C@H]4C)c4ccccc43)c2)cc1`, the composite z-score in the experiment with Albumin (Bos taurus) is 0.441; in [2], -0.122; in [3] it was -0.0868; in experiment [4] it was 0.56; in [5], 1.56; in [6], 0.229. Besides, the composite z-score is 1.19 in the experiment with Sam68 (KHDRBS1); 0.351 in experiment [7]; 0.601 in experiment [8]; 0.696 in [9]; 1.01 in experiment [10]; 0.16 in [11]. The composite z-score in [12] amounted to 0.193; in [13], 0.99; in experiment [14], 1.08; in the experiment with Lefty1, 1.18; in experiment [16], 0.289. Also, the composite Z-score in experiment [1] was 0.799 (inactive). The z-score in experiment [15] was -0.106; in experiment [17], -1.75 (inactive).

For the compound `CCCNC(=O)[C@@]1(Sc2ccc(C)cc2)CC(=O)N(C(C)C)[C@@H]1c1ccc(CO)cc1I`, the composite z-score with Albumin (Bos taurus) was -0.249; in experiment [2] it was -0.219; in [3], -0.163; in experiment [4] it was 0.771; in experiment [5], 1.22; in experiment [6] it was 0.846. In addition, the composite z-score was 0.58 with Sam68 (KHDRBS1); -2.46 in experiment [7]; -0.818 in experiment [8]; -0.139 in [9]; -0.435 in [10]; -0.288 in [11]. Besides, the composite z-score is -0.678 in [12]; -1.21 in experiment [13]; -1.5 in [14]; -1.96 in the experiment on Lefty1; -0.831 in [16]. Moreover, the composite Z-score in [1] is 0.292 (inactive). The z-score was 0.794 in experiment [15] and -0.121 (inactive) in experiment [17].

Take `Cc1ccccc1C(O)C1C=CC2C(=O)NC(=O)C2N1Nc1ccc(Cl)cc1Cl` (stereo not given): the composite z-score in the experiment with Albumin (Bos taurus) is 0.709; in experiment [2], -0.0653; in experiment [3] it was -0.0453; in experiment [4], 0.558; in [5], 2.4; in [6], 1.1. Besides, the composite z-score in the experiment with Sam68 (KHDRBS1) came to 0.965; in [7], 0.291; in experiment [8], 0.814; in experiment [9], 0.817; in experiment [10], 1.18; in experiment [11], 0.276. Besides, the composite z-score in experiment [12] is 0.866; in experiment [13] it was 0.802; in [14], -0.344; in the experiment with Lefty1, 0.518; in experiment [16] it was 0.951. Besides, in experiment [1], the composite Z-score was 1.42 (inactive). Besides, the figures for the z-score in [15] and in experiment [17] were -1.06 and -1.08 (inactive), respectively.

On to `Cc1ccc(S[C@]2(C(=O)NC(C)C)CC(=O)N(Cc3ccccc3Cl)[C@@H]2c2ccc(CO)cc2)cc1`, for which the composite z-score is 0.29 with Albumin (Bos taurus); -0.294 in experiment [2]; -0.146 in [3]; 0.717 in [4]; 0.634 in experiment [5]; 0.542 in [6]. Further, the composite z-score with Sam68 (KHDRBS1) was -1.21; in experiment [7], -1.85; in [8], -0.744; in experiment [9] it was 0.568; in experiment [10], 0.424; in experiment [11] it was -0.092. In addition, the composite z-score was 0.54 in [12]; -0.568 in experiment [13]; -1.27 in [14]; -1.56 in the experiment on Lefty1; 0.762 in experiment [16]. In [1], the composite Z-score was 0.0728 (inactive). Besides, the z-score in [15] was -0.718; in experiment [17], -0.426 (inactive).

Take `COc1ccc([Si](C)(C)[C@H]2[C@H](CCO)O[C@@]3(C(=O)N(Cc4ccccc4)c4ccc(N5C(=O)c6ccccc6Oc6ccccc65)cc43)[C@@H]2C)cc1`: the composite z-score with Albumin (Bos taurus) was 0.467; in experiment [2], -0.0984; in experiment [3] it was -0.106; in experiment [4] it was 0.532; in [5], 1.47; in experiment [6], 0.62. For the same compound, the composite z-score with Sam68 (KHDRBS1) is 0.442; in experiment [7] it was 0.214; in experiment [8], 0.823; in experiment [9] it was 0.814; in experiment [10] it was 0.885; in experiment [11], -0.21. For the same compound, the composite z-score in experiment [12] was -0.0167; in [13] it was -0.4; in experiment [14], 1.02; in the experiment on Lefty1 it was -0.204; in experiment [16], 1.23. For the same compound, the composite Z-score in experiment [1] is -0.216 (inactive). The results for the z-score in [15] and in experiment [17] were 0.616 and 0.666 (inactive), respectively.
